According to PMC7826789 (International Journal of Molecular Sciences, 2021):

test system: T1, LZK; conditions: Compound Concentration (nM):1000
T1 construct: gene MAP3K13
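Further: KINOMEscan scanMAX binding as percent activity remaining versus control; lower means stronger binding.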

Percent Control, inactive:
Cl.O=S1CCN(Cc2ccc(-c3ccc4ncnc(Nc5ccc(OCc6ccccc6)c(F)c5)c4c3)o2)CC1 [GW576924A] 100%
COc1ccc2[nH]c3c4[nH]c5ccc(OC)cc5c4c4c(c3c2c1)C(=O)NC4=O [GW296115X] 77%
COc1cc2ncnc(Nc3ccc4c(cnn4Cc4ccccc4)c3)c2cc1OC.Cl [GW282449A] 100%
COc1cc(C=NNc2ncnc3c2cnn3-c2ccccc2)ccc1O [GW513184X] 98%
COc1ccccc1-c1cc(/C=C2\C(=O)Nc3ncc(Br)cc32)cc(Br)c1O [GW442130X] 84%
CN1CCN(C(=O)c2ccc(NC(=O)Nc3ccc(N(C)c4ccnc(Nc5ccc(CS(C)(=O)=O)cc5)n4)cc3)cc2)CC1.Cl [GW830263A] 70%
O=C1Nc2ccc(C(=O)c3ccco3)cc2C1=Cc1cc(Cl)c(O)c(Cl)c1 [GW406108X] 94%
COc1cc(/C=N/Nc2ncnc3[nH]ncc23)ccc1O [GW578748X] 100%
Cc1cc(O)cc(C)c1/C=C/c1cncc(C(N)=O)c1 [GW435821X] 100%
CCS(=O)(=O)c1ccc(OC)c(Nc2ncc(-c3cccc(F)c3)o2)c1 [GW621970X] 100%
Cl.O=C(Nc1ccc(Oc2ccc3[nH]c(NC(=O)c4ccco4)nc3c2)cc1)Nc1cc(C(F)(F)F)ccc1F [GW683134A] 100%
Nc1ncnc2occ(-c3ccc(NC(=O)Nc4cc(C(F)(F)F)ccc4F)cc3)c12 [GW770249X] 100%
O=C(Nc1n[nH]c2nc(-c3ccc(O)cc3)c(Br)cc12)C1CC1 [SB-725317] 100%
CC1=C(C(=O)Nc2ccc3[nH]ncc3c2)C(c2ccc(Cl)c(Cl)c2)CC(=O)N1 (stereo not drawn) [GSK299115A] 79%
NS(=O)(=O)c1ccc(N/N=C2\C(=O)Nc3ccc(Cl)cc32)cc1 [GW280670X] 100%
CC1=C(C(=O)Nc2ccc3[nH]ncc3c2)C(c2ccc3ccccc3c2)CC(=O)N1 (stereo not drawn) [GSK270822A] 72%
COc1cccc(-c2c[nH]c3c(N/N=C/c4ccncc4)ncnc23)c1 [GW814408X] 93%
NS(=O)(=O)c1ccc(N/N=C2\C(=O)Nc3ccc(C(=O)NCCc4c[nH]cn4)cc32)cc1 [GW300660X] 100%
CN(C)CCNC(=O)Nc1ccc(N(C)c2ccnc(Nc3ccc(CS(C)(=O)=O)cc3)n2)cc1.Cl [GW830900A] 75%
COc1ccc2cc(-c3c(-c4ccncc4)nc(-c4ccc(S(C)(=O)=O)cc4C)n3C)ccc2c1 [SB-633825] 65%
NS(=O)(=O)c1ccc(N/N=C2\C(=O)Nc3ccc(-c4cnco4)cc32)cc1 [GW276655] 62%
CN(C)c1cc2c(Nc3ccc4c(cnn4Cc4ccccc4)c3)ncnc2cn1 [GW282974X] 100%
COc1ccc2c(-c3ccnc(Nc4cccc(OC(F)(F)F)c4)n3)cnn2n1 [GW810372X] 100%
Cl.O=C(O[C@H]1CN[C@H](C#Cc2cc3ncnc(Nc4ccc5c(cnn5Cc5ccccc5)c4)c3s2)C1)N1CCOCC1 [GSK200398A] 100%
CCS(=O)(=O)c1ccc(OC)c(Nc2ncc(-c3cccc(OC)c3)o2)c1 [GW580509X] 100%
CCc1ccc(Oc2nccc(-c3c(-c4ccc(F)cc4)ncn3C3CCNCC3)n2)cc1 [SB-242719] 95%
NS(=O)(=O)c1ccc(N/N=C2\C(=O)Nc3ccc(C(=O)NCc4ccncc4)cc32)cc1 [GW300657X] 72%
COc1ccc(COc2ccc(Cc3cnc(N)nc3N)cc2OC)cc1 [GW632580X] 77%
NS(=O)(=O)c1ccc(Nc2ncc(-c3ccccc3)o2)cc1 [GW572399X] 100%
COC(=O)Nc1nc2ccc(Oc3ccc(NC(=O)Nc4cc(C(F)(F)F)ccc4F)cc3)cc2s1.Cl [GW693917A] 78%
COc1cc(C)c(N(C)C(=O)CN(C)C)cc1Nc1nc(Nc2cccc(F)c2C(N)=O)c2cc[nH]c2n1 [GSK2219385] 80%
COc1cc(N2CCN(C(C)C)CC2)ccc1Nc1nc(Nc2ccc(F)cc2C(=O)NC[C@@H](O)CO)c2cc[nH]c2n1 [GSK1392956A] 100%
CC(C)COC(=O)c1ccc2c(c1)/C(=C/Nc1ccc(S(N)(=O)=O)cc1)C(=O)N2 [GW416981X] 100%
Cl.c1ccc(Cc2nc3ccc(Nc4ncnc5ccccc45)cc3[nH]2)cc1 [GR269666A] 100%
CCn1c(-c2nonc2N)nc2c(C#CC(C)(C)O)nc(OCCNC)cc21.Cl [GSK949675] 91%
COc1cc2ncn(-c3cc(O[C@H](C)c4ccccc4Cl)c(C(N)=O)s3)c2cc1OC [GSK237701A] 70%
